Only some compounds are listed: those with a hit (about 1.9% of all), similar ones and a draw of the others.
BRCA1 expr act – qHTS Assay to Identify Small Molecule Activators of BRCA1 Expression; MCF7-BRCA1-FFLuc reporter, luminescence, 48 h; response scale: scaled: vehicle 0%, 10 µM genistein 100%; Potency, µM (highest dose often 46.1 µM), for the others: at the top dose activation, hits mostly activators; actives 1.1% (n = 380,000); further: potency means the concentration at half of the fitted maximal effect; nearly all actives have a fitted effect of over 80% in size
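Using MCF7 cells harboring a BRCA1 firefly luciferase reporter, plated 2 h before compound pinning, the screen measured luminescence after 48 h incubation. Responses were normalized to DMSO and 10 microM genistein, then fitted for concentration-effect.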
IL2 activator – qHTS of IL-2 Activators. AID 652025, 2013. actives 0.065% (n = 360,000). IL-2 activation reporter assay, cell-based qHTS; stimulated with anti-CD3/CD4/CD28 beads; in transgenic mouse T cells. activation, % (series mostly up to about 46 µM); in the data active means activation above about 50%; inconclusive means mostly about 30% to 49%; further: 0% is about no effect
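Using fluorescent plate cytometry, EGFP and DsRed are detected in transgenic mouse T cells stimulated 18 h at 37 degrees C with antibody-coated beads after 60 min compound pretreatment.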
RXFP1 antag – qHTS Assay for Antagonists of the Relaxin Receptor RXFP1; Relaxin receptor 1 (Homo sapiens), Q9HBX9; HEK293-RXFP1, relaxin-stimulated cAMP HTRF, 30 min; stronger effect = lower value; activity change, negative = inhibition, % at 57.5 µM; actives 0.59% (n = 350,000); AID 1259400, 2018;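 active means activity change of -60% or lower, but not beyond a set lower limit; inconclusive means change between -60% and -40%, or beyond the set limit; inactive means change above -40%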; further: on the % scale 0 is the no-effect control and ±100 the full control effect
NPSR antagonist – qHTS Assay for Antagonists of the Neuropeptide S Receptor: cAMP Signal Transduction; Q6W5P4; Potency, µM (doses to about 38.3 µM), without a hit: top-dose activity change, negative = inhibition, usual class: inhibitors; actives 1% (n = 220,000); AID 1461, 2008; CHO-NPSR cells, cAMP TR-FRET, antagonist mode; further: potency means the concentration at half of the fitted maximal effect; on the % scale 0 is the no-effect control and ±100 the full control effect; nearly all actives have a fitted effect of over 50% in size
Target sequence (Q6W5P4 whole entry, looked up): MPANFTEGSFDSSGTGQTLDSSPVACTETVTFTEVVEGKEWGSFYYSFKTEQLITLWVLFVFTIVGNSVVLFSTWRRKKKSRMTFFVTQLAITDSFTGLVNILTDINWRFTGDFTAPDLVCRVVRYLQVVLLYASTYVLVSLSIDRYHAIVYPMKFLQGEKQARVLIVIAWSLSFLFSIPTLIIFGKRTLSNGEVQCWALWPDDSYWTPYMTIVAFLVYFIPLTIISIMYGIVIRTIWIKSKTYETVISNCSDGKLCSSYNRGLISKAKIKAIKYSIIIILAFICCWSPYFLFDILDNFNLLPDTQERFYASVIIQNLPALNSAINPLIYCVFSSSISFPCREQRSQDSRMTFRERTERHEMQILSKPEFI
RXFP1 ag – qHTS Assay for Agonists of the Relaxin Receptor RXFP1; Relaxin receptor 1 (Homo sapiens), Q9HBX9; Potency, µM (top dose mostly 57.5 µM), inactives show at the top dose activation, usual class: activators; HEK293T-RXFP1 cAMP TR-FRET, 30 min; response scale: percent of porcine relaxin response, buffer zero; actives 0.3% (n = 370,000); further: potency means the concentration at half of the fitted maximal effect; on the % scale 0 is the no-effect control and ±100 the full control effect; nearly all actives have a fitted effect of over 60% in size
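Agonist response is measured as cAMP accumulation in an RXFP1-transfected HEK293T line under PDE4 inhibition. Values are scaled between buffer-only and 29 nM porcine relaxin, and EC50s come from standard Hill equation fits.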
Giardia kill – Small Molecules that selectively kill Giardia lamblia: qHTS. actives 0.15% (n = 340,000). activity change, % at 7.66 µM, hits read low. Giardia lamblia trophozoite viability. AID 540267, 2011; in the data active means activity change below about -80%; inconclusive means between about -30% and that limit;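 further: parasites exposed to compound for two days anaerobically before the ATP read; on the % scale 0 is the no-effect control and ±100 the full control effect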
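Giardia lamblia trophozoites (100 cells/well) were incubated with compounds for 48 h at 37 deg C under anaerobic conditions. Viability was read as ATP content by one-step luminescence after 15-30 min at room temperature.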
Active calls of the source: *; ? = inconclusive; . = no result shown; ! = a repeat was not active; [ ] = another dose, or the depositor's remark. Unless noted, the call rests on the fitted dose curve; in most records, active means well fitted curve in the direction sought with a large enough effect; inconclusive means small, poorly fitted or top-dose-only effect, or another doubt; inactive means no such curve, though single readings can be large; an effect the other way counts as inactive or inconclusive.

SMILES | BRCA1 expr act | IL2 activator | RXFP1 antag | NPSR antagonist | RXFP1 ag | Giardia kill
CCCCc1nc2cc(C(=O)N3CCC[C@H]3CO)ccc2o1 | 65% | 4 | 4 | . | -6% | 51
COc1cccc(N2CCN(C(=O)c3cccc(-n4c(C)nc5cccnc54)c3)CC2)c1 | . | . | ? | . | 13% | .
COc1cc(OC)c(/C=C/c2ccncn2)c(OC)c1 | 6% | . | . | . | . | .
O=[N+]([O-])c1cccc(-c2csc(N/N=C/c3cccc(O)c3)n2)c1 | -61% | 3 | -67* | -10% | 0% | -8
Cc1ccc(CNC(=O)C2CCN(S(=O)(=O)c3c(C)noc3/C=C/N(C)C)CC2)cc1 | -21% | 0 | -64* | . | 0% | -26
CCn1c(C(=O)N2CCCC(C(=O)NCCCOC)C2)cc2sccc21 (configuration not stated) | . | . | -2 | . | 0% | .
Oc1ccc(CN2CCCCC2)c2cccnc12 | -86% | -3 | 0 | -11%[46.1 µM] | 0% | 11
CCn1nccc1C(=O)Nc1ccc(Cl)cn1 | 0% | 1 | 4 | -6%[46.1 µM] | 0% | 13
CN(C)c1ccc(Nc2ccc([N+](=O)[O-])cn2)cc1 | 3.2µM* | -5 | -21 | . | -2% | -2
Cc1ccc(Nc2nc(NCc3ccco3)nc3nccnc23)cc1 | 0% | . | . | . | . | -4
Oc1ccc(CNc2cccc(F)c2F)c2cccnc12 | . | . | . | . | 1% | .
Cc1cccc(NC(=O)c2sc3nc(N)c(C#N)cc3c2N)c1 | 3.2µM* | -3 | -9 | -35% | 4% | 8
CCN(CC)c1ccc2cc(-c3nc4ccccc4[nH]3)c(=O)oc2c1 | 24% | 14 | 8 | ? | 9% | -108*
COc1ccc(-c2nc(N3CCN(S(=O)(=O)c4ccc(F)cc4)CC3)c3ccccc3n2)cc1 | 9% | . | . | . | . | -16
N#CN=c1snc(-c2ccccc2Cl)n1-c1ccccc1Cl | -61% | . | . | . | . | -10
Cc1ccc(NC(=O)c2ccc(OC(=O)CCN3C(=O)c4ccccc4C3=O)cc2)cc1 | 7.1µM* | -3 | -7 | -13%[46.1 µM] | 0% | -5
CCOC(=O)COc1ccc(/C=C/[N+](=O)[O-])c(OCC(=O)OCC)c1 | -69% | 0 | -69* | ? | 3% | 9
O=C(NNc1cc(Br)c(O)c(Br)c1)c1ccccc1 | -44% | -6 | -96* | -13% | 0% | -4
COc1ccc(-c2cc3ccc(O)c(CN4CCCC4)c3oc2=O)cc1OC | . | . | -7 | . | ? | .
C[n+]1ccnc2cc(Cl)ccc21 | -79% | . | . | . | . | .
CC1CCN(S(=O)(=O)c2ccc(C(=O)Nc3sccc3C(N)=O)cc2)CC1 | 0% | -4 | . | 6.3µM* | 3% | -8
O=C(/C=C/c1ccco1)Nc1nc(-c2ccccc2)cs1 | 8.9µM* | -2 | . | -35% | -2% | -3
CCN(CC)S(=O)(=O)c1ccc(C(=O)N2CC(=O)Nc3ccc(F)cc3C2c2ccccc2)cc1 (configuration not stated) | . | . | -11 | . | -1% | .
CCN(CCCNC(=O)C1c2ccccc2C(=O)N(CCOC)C1c1ccc(F)cc1)Cc1ccccc1 (configuration not stated) | -4% | -2 | 16 | 10µM* | -1% | -8
C[C@@H](Nc1nc(Cl)nc2nc[nH]c12)c1ccccc1 | -36% | . | . | . | . | -21
SMILES | BRCA1 expr act | IL2 activator | RXFP1 antag | NPSR antagonist | RXFP1 ag | Giardia kill
Cc1cc(C)c(NC(=O)CCn2c(=O)c3cccn3c3ccccc32)c(C)c1 | . | . | -7 | . | 0% | .
O=C(NCCc1ccccc1)c1noc2c1CCCCC2 | 4µM* | -1 | 7 | -3%[46.1 µM] | 5% | 8
Cc1cccc(C)c1OCC(=O)N(Cc1ccco1)Cc1ccco1 | . | . | -34 | . | 0% | .
CCCCNC(=S)N1CCN(c2nc3ccccc3s2)CC1 | -1% | 0 | -5 | -14% | 0% | 15
CCc1cnc2ccccc2c1/C=C/c1ccc(N(C)C)cc1 | -58% | . | . | . | . | .
Cc1cccc(C)c1NC(=O)CSc1ncc2c(n1)-c1ccc(Cl)cc1N(Cc1ccccc1)S2(=O)=O | . | . | 18 | . | 10µM* | .
CCc1cccc(NC(=O)C2CCCN(c3cnccn3)C2)c1 (configuration not stated) | -10% | 1 | 11 | . | 1% | 27
O=c1c2ccccc2nc(-c2ccc(Cl)cc2)n1CCCCOc1ccc(F)cc1 | . | . | -4 | . | 1% | .
Oc1ccccc1-c1nnc(COc2ccccc2)o1 | 60% | 2 | -17 | -7%[46.1 µM] | 1% | 0
COc1ccc2cc3cc(C(=O)NCCCN4CCC(C)CC4)oc3nc2c1 | 11µM* | -4 | 9 | . | 3% | 12
COc1ccc(Nc2c3c(nc4ccc(NC(=O)/C=C/c5cccc(OC)c5OC)cc24)CCCC3)cc1OC | . | . | -8 | . | 5% | .
COc1cccc(-c2cc(C(=O)N3CCCCC3C)no2)c1 (configuration not stated) | 2.8µM* | 2 | . | ? | -3% | -3
Cc1nc2ccc3nc(NC(=O)c4ccc5c(c4)OCCO5)sc3c2s1 | 8.9µM*! | -2 | 8 | -8%[46.1 µM] | ? | -16
CC(C)(C)OC(=O)N1CCC(c2c(C(=O)NCc3cccc(Cl)c3)cnn2-c2ccc(F)cc2)CC1 | . | . | -28 | . | -2% | .
O=C(Nc1ccccc1F)c1ccc([N+](=O)[O-])s1 | -98% | -4 | -3 | -12% | 1% | ?
c1ccc(COc2ccc(CN3CCN(c4ccccn4)CC3)cc2)cc1 | 2µM* | 0 | -22 | -15%[46.1 µM] | 0% | 4
CC(=O)c1ccc(NC(=O)c2cccc(S(=O)(=O)N3CCN(C)CC3)c2)cc1 | 11µM* | -3 | 4 | . | 3% | -3
CCOC(=O)c1ccc(-n2c(CCC(=O)O)ccc2-c2ccc(Br)cc2)cc1 | . | . | ? | . | 23% | .
COc1ccc(CN2CCN(C(c3ccc(F)cc3)c3ccc(F)cc3)CC2)c(OC)c1OC | -9% | -1 | -106* | . | . | 13
CCOC(=O)c1sc(NC(=O)C2CC2)cc1C | 47% | 1 | . | 11%[46.1 µM] | 0% | 20
Fc1ccc(CSc2nnc(-c3ccccn3)o2)cc1 | 4µM* | 1 | 5 | . | 0% | 3
CCN(CCNCC(O)COCc1ccc(Cl)cc1)c1cccc(C)c1 (configuration not stated) | -10% | -1 | -70* | ? | 1% | -13
CCC/C=C1/CCCOC(C(=O)NCC2CC2)(C(F)(F)F)C1 (configuration not stated) | . | . | . | . | . | -12

Compound activity from PubChem.
